# A number with no mark means an inactive call. Results filed as inconclusive are left out. The source made the active and inactive calls. Calls come from the whole dose curve; as a rule, active = well fitted curve in the direction sought with a large enough effect; inconclusive = small, poorly fitted or top-dose-only effect, or another doubt; inactive = no such curve, though single readings can be large; an effect the other way counts as inactive or inconclusive.
# Molecular target: Cytochrome P450 3A4 (Homo sapiens) (UniProt P08684)
# Assay: qHTS Assay for Activators of Cytochrome P450 3A4 (AID 885); note: nearly all actives have a fitted effect of over 65% in size
# Conditions: recombinant CYP3A4, Luciferin-PPXE luminescence, 60 min; series mostly up to 57.1 µM; activity change, positive = activation: at the top concentration
# Outline: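 CYP3A4 activity: Luciferin-PPXE O-dealkylation, 25uM substrate, 200mM KPO4, RT throughout. Read-out is luciferase luminescence; higher values reflect activation.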
# Potency is the fitted concentration of half-maximal effect.
# Cytochrome P450 3A4 (Homo sapiens), sequence (P08684 whole entry, looked up): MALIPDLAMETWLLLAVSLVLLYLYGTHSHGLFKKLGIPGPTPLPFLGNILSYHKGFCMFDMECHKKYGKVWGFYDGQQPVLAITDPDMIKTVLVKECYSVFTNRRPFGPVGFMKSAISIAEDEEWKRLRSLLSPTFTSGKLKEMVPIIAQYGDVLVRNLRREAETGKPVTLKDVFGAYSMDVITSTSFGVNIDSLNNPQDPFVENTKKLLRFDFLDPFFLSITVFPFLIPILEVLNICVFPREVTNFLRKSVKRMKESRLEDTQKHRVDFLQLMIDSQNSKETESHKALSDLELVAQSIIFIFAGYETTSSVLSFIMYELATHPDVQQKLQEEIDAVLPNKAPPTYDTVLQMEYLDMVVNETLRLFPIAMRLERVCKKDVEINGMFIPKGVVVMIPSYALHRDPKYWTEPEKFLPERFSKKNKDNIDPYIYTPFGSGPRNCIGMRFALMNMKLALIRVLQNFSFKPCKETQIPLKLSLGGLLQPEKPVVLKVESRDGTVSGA
SMILES,"activity change, positive = activation",Potency
CCCc1nc(C(C)(C)O)c(C(=O)OCc2oc(=O)oc2C)n1Cc1ccc(-c2ccccc2-c2nn[nH]n2)cc1,-57.1%,
C=C1C(CCl)(CCl)C2(Cl)C(Cl)C(Cl)C1(Cl)C2(Cl)Cl (configuration not stated),-61.9%,
C[C@@](Cc1ccc(O)c(O)c1)(NN)C(=O)O,-70.1%,
Nc1ccc(N=Nc2ccccc2)c(N)n1,,inactive
CC(C)c1nc(N(C)S(C)(=O)=O)nc(-c2ccc(F)cc2)c1/C=C/C(O)CC(O)CC(=O)O (configuration not stated),-58.7%,
CC(=O)[C@H]1CC[C@H]2[C@@H]3C=CC4=CC(=O)CC[C@@]4(C)[C@H]3CC[C@]12C,,7.94 µM (active)
Cc1cc(-c2ccc(N=Nc3ccc4c(S(=O)(=O)O)cc(S(=O)(=O)O)c(N)c4c3O)c(C)c2)ccc1N=Nc1ccc2c(S(=O)(=O)O)cc(S(=O)(=O)O)c(N)c2c1O,-66.2%,
O=C1c2ccccc2C(=O)c2c1ccc(O)c2O,-71.8%,
CCSc1ccc2c(c1)N(CCCN1CCN(C)CC1)c1ccccc1S2,-37.3% [at 25.6 µM],
Cc1cccc(C)c1NC(=O)C1CCCCN1C (configuration not stated),-38.4%,
Cc1cc(C)c(NC(=O)C[C@H](CC(=O)O)c2cccc3ccccc23)c(C(=O)N2CCC3(CCCC3)CC2)c1,-83.6%,
O=C(CCCCCCCCCCCCC1CCCC1)Nc1ccc(S(=O)(=O)c2ccc(NC(=O)CCCCCCCCCCCCC3CCCC3)cc2)cc1,-38.7%,

# Molecular target: Cytochrome P450 2D6 (Homo sapiens) (UniProt P10635)
# Assay: qHTS Assay for Inhibitors and Substrates of Cytochrome P450 2D6 (AID 891); note: nearly all actives have a fitted effect of over 60% in size;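 for activity change, negative = inhibition: luciferin methyl ether substrate demethylated by CYP2D6 with NADPH regeneration; % is set by controls: 0 for no effect and ±100 for the full control effect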
# Conditions: recombinant CYP2D6, luciferin-ME EGE luminescence; series mostly up to 11.4 µM; activity change, negative = inhibition: at the top concentration
# Outline: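 Luminescent read-out of luciferin formed by 5 nM human CYP2D6 demethylating 30 uM Luciferin-ME EGE (Km level) over 60 min at room temperature after NADPH regeneration addition. Data normalized to full inhibition by 1.43 uM quinidine.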
# Cytochrome P450 2D6 (Homo sapiens), sequence (P10635 whole entry, looked up): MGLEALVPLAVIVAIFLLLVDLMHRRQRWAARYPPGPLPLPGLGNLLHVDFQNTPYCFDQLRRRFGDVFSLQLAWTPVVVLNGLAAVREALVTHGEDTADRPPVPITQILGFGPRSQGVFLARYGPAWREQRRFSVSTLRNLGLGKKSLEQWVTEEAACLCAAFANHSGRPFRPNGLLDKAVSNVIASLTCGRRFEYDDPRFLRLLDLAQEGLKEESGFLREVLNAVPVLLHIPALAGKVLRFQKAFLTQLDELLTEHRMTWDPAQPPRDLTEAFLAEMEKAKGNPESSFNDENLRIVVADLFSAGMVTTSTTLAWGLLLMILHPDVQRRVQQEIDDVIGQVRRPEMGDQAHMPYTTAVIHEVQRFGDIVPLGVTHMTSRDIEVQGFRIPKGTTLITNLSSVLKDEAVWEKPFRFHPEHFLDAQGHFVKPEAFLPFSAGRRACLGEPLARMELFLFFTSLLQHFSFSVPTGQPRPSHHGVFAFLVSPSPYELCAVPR
SMILES,Potency,"activity change, negative = inhibition"
CCCOc1cc(N)ccc1C(=O)OCCN(CC)CC,2 µM (active),
CN1CCc2c(c3ccccc3n2Cc2ccccc2)C1,3.16 µM (active),
Cc1cc(-c2ccc(N=Nc3ccc4c(S(=O)(=O)O)cc(S(=O)(=O)O)c(N)c4c3O)c(C)c2)ccc1N=Nc1ccc2c(S(=O)(=O)O)cc(S(=O)(=O)O)c(N)c2c1O,15.8 µM (active),
CCSc1ccc2c(c1)N(CCCN1CCN(C)CC1)c1ccccc1S2,2.51 µM (active),
Cc1c(O)c(=O)ccn1C,,7.82%

# System: not listed separately
# Assay: Confirmation and Secondary Assay for Modulators of Hemoglobin Beta Chain Splicing at IVS2 654 locus (AID 910);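 note: HeLa cells stably carrying EGFP split by mutant beta-globin IVS2-654 intron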;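 note: potency of activators that raise GFP signal by restoring correct splicing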; for activation (splicing correction): % of control where 0% means no effect
# Conditions: HeLa EGFP-654 splicing reporter, GFP fluorescence, 48 h; series mostly up to 46.1 µM; activation (splicing correction): at the top concentration
# Outline: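 HeLa cells stably expressing EGFP interrupted by β-globin IVS2-654 intron, seeded overnight in Opti-MEM/2% FCS, then treated 2 days at 37 °C. Restored splicing read as total peak GFP intensity per well by laser scanning cytometry (488 nm excitation, 500–520 nm emission); 500 nM antisense PNA as control.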
SMILES,activation (splicing correction),Potency
CCCc1nc(C(C)(C)O)c(C(=O)OCc2oc(=O)oc2C)n1Cc1ccc(-c2ccccc2-c2nn[nH]n2)cc1,-2.6%,
CCOC(=O)C1=C(COCCN)NC(C)=C(C(=O)OC)C1c1ccccc1Cl (configuration not stated),0.54% [at 38.3 µM],
CN1CCc2c(c3ccccc3n2Cc2ccccc2)C1,-1.69%,
Nc1ccc(N=Nc2ccccc2)c(N)n1,,15.8 µM (active)
C=CC(C)(O)CC/C=C(\C)CCC=C(C)C (configuration not stated),0.799% [at 38.3 µM],
CC(C)c1nc(N(C)S(C)(=O)=O)nc(-c2ccc(F)cc2)c1/C=C/C(O)CC(O)CC(=O)O (configuration not stated),-0.449%,
CC1CCC(NC(=O)N(CCCl)N=O)CC1 (configuration not stated),-2.75%,
CC1CCCC(C)N1NC(=O)c1ccc(Cl)c(S(N)(=O)=O)c1 (configuration not stated),13.1%,
NCC(O)CC(=O)O (configuration not stated),6.45%,
COc1cc(S(C)=O)ccc1-c1nc2ncccc2[nH]1 (configuration not stated),6.65%,
O=C(O)CCC(=O)c1ccc(-c2ccccc2)cc1,6.8%,
CC(=O)N=c1sc(S(N)(=O)=O)nn1C,4.33%,
O=C(O)[C@H]1C(=CCO)O[C@H]2CC(=O)N12,4.51%,
O=C1c2ccccc2C(=O)c2c1ccc(O)c2O,3.96%,
CC(=O)Oc1cccc(C(=O)O)c1OC(C)=O,2.22%,
N#Cc1ccc2c(c1)N(CCCN1CCC(O)CC1)c1ccccc1S2,4.8%,
CC(=O)Oc1cccc2c1C(=O)c1c(OC(C)=O)cc(C(=O)O)cc1C2=O,-3%,
Cc1cccc(C)c1NC(=O)C1CCCCN1C (configuration not stated),3.25%,
CC(=O)Nc1ccc(OC(=O)c2ccccc2O)cc1,-0.409%,
CC[C@H]1OC(=O)[C@H](C)[C@@H](O[C@H]2C[C@@](C)(OC)[C@@H](O)[C@H](C)O2)C(C)[C@@H](O[C@@H]2O[C@H](C)C[C@H](N(C)C)[C@@H]2O)[C@](C)(OC)C[C@@H](C)C(=O)[C@H](C)[C@@H](O)[C@]1(C)O (some centres not stated),3.82%,
O=C(CCCCCCCCCCCCC1CCCC1)Nc1ccc(S(=O)(=O)c2ccc(NC(=O)CCCCCCCCCCCCC3CCCC3)cc2)cc1,2.59%,

# System: not listed separately
# Assay: Cell Viability - LYMP2-001 (AID 921);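 note: cells exposed to compound for 24 h at 37 °C; nearly all actives have a fitted effect of over 70% in size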;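 for activity change, negative = cytotoxic: 0% = DMSO only and full inhibition = tetraoctylammonium bromide control wells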
# Conditions: LYMP2-001 lymphoblastoid cell viability; series mostly up to 92.2 µM; activity change, negative = cytotoxic: at the top concentration
# Outline: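 qHTS, 1536-well; lymphoblastoid cells, 24 hr compound, 37 C; ATP by CellTiter-Glo, 30 min RT; luminescence; Hill-fit AC50.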
SMILES,Potency,"activity change, negative = cytotoxic"
C=C1C(CCl)(CCl)C2(Cl)C(Cl)C(Cl)C1(Cl)C2(Cl)Cl (configuration not stated),39.8 µM (active),
Nc1ccc(N=Nc2ccccc2)c(N)n1,,-12.9%
C[C@H](CCC(=O)O)[C@H]1CC[C@H]2[C@@H]3[C@H](O)C[C@@H]4C[C@H](O)CC[C@]4(C)[C@H]3C[C@H](O)[C@]12C,,3.15%

# System: not listed separately
# Assay: Confirmation and Secondary Assay for Modulators of Hemoglobin Beta Chain Splicing at IVS2 705 locus (AID 930);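 note: GFP fluorescence per well restored by corrected splicing of the IVS2-705 intron in EGFP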;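 for activation: HeLa cells stably expressing the EGFP-705 splicing reporter; % of control where 0% means no effect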
# Conditions: HeLa EGFP-705 splicing reporter, GFP fluorescence, 48 h; series mostly up to 46.1 µM; activation: at the top concentration
# Outline: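 HeLa cells stably carrying EGFP interrupted by mutant beta-globin intron 2 (IVS2-705) treated 2 days at 37C with compound; 500 nM antisense PNA as control. Correct splicing read as total peak GFP intensity per well by laser-scanning cytometry.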
SMILES,activation,Potency
CCCc1nc(C(C)(C)O)c(C(=O)OCc2oc(=O)oc2C)n1Cc1ccc(-c2ccccc2-c2nn[nH]n2)cc1,0.976%,
CCOC(=O)C1=C(COCCN)NC(C)=C(C(=O)OC)C1c1ccccc1Cl (configuration not stated),0.711% [at 38.3 µM],
CN1CCc2c(c3ccccc3n2Cc2ccccc2)C1,0.827%,
Nc1ccc(N=Nc2ccccc2)c(N)n1,,20 µM (active)
C=CC(C)(O)CC/C=C(\C)CCC=C(C)C (configuration not stated),0.833% [at 38.3 µM],
CC(C)c1nc(N(C)S(C)(=O)=O)nc(-c2ccc(F)cc2)c1/C=C/C(O)CC(O)CC(=O)O (configuration not stated),0.601%,
CC1CCC(NC(=O)N(CCCl)N=O)CC1 (configuration not stated),1.21%,
CC1CCCC(C)N1NC(=O)c1ccc(Cl)c(S(N)(=O)=O)c1 (configuration not stated),-0.172%,
NCC(O)CC(=O)O (configuration not stated),-0.241%,
COc1cc(S(C)=O)ccc1-c1nc2ncccc2[nH]1 (configuration not stated),3.14%,
O=C(O)CCC(=O)c1ccc(-c2ccccc2)cc1,0.971%,
CC(=O)N=c1sc(S(N)(=O)=O)nn1C,-0.325%,
O=C(O)[C@H]1C(=CCO)O[C@H]2CC(=O)N12,2.68%,
O=C1c2ccccc2C(=O)c2c1ccc(O)c2O,0.753%,
CC(=O)Oc1cccc(C(=O)O)c1OC(C)=O,-1.23%,
N#Cc1ccc2c(c1)N(CCCN1CCC(O)CC1)c1ccccc1S2,0.777%,
CC(=O)Oc1cccc2c1C(=O)c1c(OC(C)=O)cc(C(=O)O)cc1C2=O,1.02%,
Cc1cccc(C)c1NC(=O)C1CCCCN1C (configuration not stated),0.442%,
CC(=O)Nc1ccc(OC(=O)c2ccccc2O)cc1,5.26%,
CC[C@H]1OC(=O)[C@H](C)[C@@H](O[C@H]2C[C@@](C)(OC)[C@@H](O)[C@H](C)O2)C(C)[C@@H](O[C@@H]2O[C@H](C)C[C@H](N(C)C)[C@@H]2O)[C@](C)(OC)C[C@@H](C)C(=O)[C@H](C)[C@@H](O)[C@]1(C)O (some centres not stated),0.864%,
O=C(CCCCCCCCCCCCC1CCCC1)Nc1ccc(S(=O)(=O)c2ccc(NC(=O)CCCCCCCCCCCCC3CCCC3)cc2)cc1,2.1%,

# Source: PubChem BioAssay (NCATS)
